Compounds with a hit are over-represented: about 7.2% of the library has one in this group of screens.
HCV inhibitor = qHTS Assay for Inhibitors of Hepatitis C Virus (HCV); 340,000 tested, 3.4% active; Huh7.5.1 HCVcc-Cre infection, luciferase reporter, 44 h; AID 651820, 2012; Potency, µM (titrated, usually from 41.8 µM), without a hit: at the highest dose activity change, negative = inhibition, actives largely listed as inhibitors
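Compounds are dispensed onto cells plated 4 h earlier at 1,000 per well, with HCVcc-Cre virus (about 0.5 moi) added next. Following 44 h of culture, luminescent signal is measured for 15 sec after 15 min with substrate at room temperature.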
RE007 growth inh = qHTS Assay for Inhibitors of the HIV-1 protein Vpr | S. pombe RE007 Vpr strain, BacTiter-Glo ATP luminescence, 24 h | Potency, µM (doses to about 92.2 µM), without a hit: at the highest dose activity change, negative = less growth, most hits filed as inhibitors | 360,000 tested, 0.21% active | AID 651644, 2012; active means well fitted falling curve with a large enough effect; inconclusive means small, poorly fitted or top-dose-only effect; inactive means no such curve, though single readings can be large or run the other way; further: nearly all actives have a fitted effect of over 50% in size
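Fission yeast strain RE007, carrying one chromosomally integrated HIV-1 vpr copy, was seeded at OD 0.01 in PMG+AL medium with 23 nL pinned compound. After 24 h at 30 °C and 99% humidity, viability was read by BacTiter-Glo luminescence.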
FMDV antiviral = High Throughput Screening for Foot and Mouth Disease Virus Antivirals; FMDV antiviral cell-based qHTS; 410,000 tested, 1.2% active; Potency, µM (highest dose often 57.9 µM), for the others: top-dose activity change, negative = inhibition, most hits filed as inhibitors; AID 1159524, 2015; calls by dose curve; tested in HEK293T cells; further: read-out not given here; nearly all actives have a fitted effect of over 45% in size
MARV entry inh = qHTS for inhibitors of binding or entry into cells for Marburg Virus; Potency, µM (titrated, usually from 37.8 µM), inactives show top-dose activity change, negative = inhibition, usual class: inhibitors; 300,000 tested, 1.8% active; Marburg virus pseudotyped entry inhibition, cell reporter; calls by dose curve; tested in HEK293 cells
LASV entry inh = qHTS for Inhibitors of binding or entry into cells for Lassa Virus. Lassa virus pseudotype entry inhibition, cell reporter. Potency, µM (doses to about 37.9 µM), without a hit: at the top dose activity change, negative = inhibition, usual class: inhibitors. 300,000 tested, 1.2% active. AID 540256, 2011; calls by dose curve; tested in HEK293 cells; further: nearly all actives have a fitted effect of over 50% in size
Sm TGR block = qHTS Assay for the Inhibitors of Schistosoma Mansoni Peroxiredoxins; Potency, µM (doses to about 114 µM), for the others: at the highest dose activity change, negative = inhibition, most hits filed as inhibitors; Schistosoma mansoni thioredoxin glutathione reductase (TGR), Q962Y6; AID 485364, 2010; 360,000 tested, 3% active; purified TGR, DTNB reduction, TNB absorbance 405 nm; further: nearly all actives have a fitted effect of over 60% in size
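First, TGR (20 nM dispensed) and NADPH were mixed with compound. Second, a 15 min room-temperature incubation followed. Third, further NADPH and then DTNB were added to start the reaction. Finally, TNB absorbance was monitored kinetically.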
Starred values were filed as active, the others as inactive; [ ] = dose if it differs, or a comment. Unless noted, the call rests on the fitted dose curve; in most records, active means well fitted curve in the direction sought with a large enough effect; inconclusive means small, poorly fitted or top-dose-only effect, or another doubt; inactive means no such curve, though single readings can be large; an effect the other way counts as inactive or inconclusive. On the % scale 0 is the no-effect control and ±100 the full control effect; potency means the concentration at half of the fitted maximal effect.

`O=C(OCC1CCCO1)c1ccc2c(c1)N(Cc1ccccc1Cl)C(=O)c1ccccc1S2(=O)=O` (stereo unspecified) gave FMDV antiviral 4.7%, LASV entry inh 5.5%[46.1 µM] and Sm TGR block -4.2%.
COc1ccc(-c2cc(-c3ccccc3)n3ncnc3n2)cc1 was read as HCV inhibitor inconclusive, RE007 growth inh -5.5%, FMDV antiviral inconclusive, MARV entry inh inconclusive, LASV entry inh -22.6% and Sm TGR block -22.7%.
For Cc1ccccc1OCC(=O)Nc1nc(-c2ccncc2)cs1 the results were HCV inhibitor inconclusive, RE007 growth inh 6.2%, FMDV antiviral 28.2µM*, MARV entry inh inconclusive, LASV entry inh -22.0% and Sm TGR block 3.8%.
For O=C(Cn1c(=O)n(Cc2ccc3c(c2)OCO3)c(=O)c2oc3ccccc3c21)Nc1ccc(F)cc1 the results were FMDV antiviral 18.1%, LASV entry inh 19.3%[46.1 µM] and Sm TGR block 5.5%.
`O=C(Cn1nnc2ccccc21)N/N=C/c1ccco1` gave HCV inhibitor 5.9%, RE007 growth inh 2.7%, FMDV antiviral -0.9%, MARV entry inh 13.0%, LASV entry inh 0.0%[46.1 µM] and Sm TGR block 6.0%.
COc1cc(NCCCC(C)N)c2ncccc2c1 (stereo unspecified) was read as HCV inhibitor inconclusive, RE007 growth inh -21.7%, FMDV antiviral -18.5%, MARV entry inh 3.55µM*, LASV entry inh inconclusive and Sm TGR block 35.5µM*.
Screening FC(F)(F)c1cnc(NNC(=S)Nc2ccccc2)c(Cl)c1 returned RE007 growth inh 18.1% and FMDV antiviral inconclusive.
For O=C(O)c1ccc(NC(=S)NC(=O)c2cncc(Br)c2)cc1 the results were HCV inhibitor 1.5%, RE007 growth inh -4.6%, FMDV antiviral -42.5% and Sm TGR block 11.2µM*.
`C=C(c1ccccc1C)[n+]1ccccc1` gave HCV inhibitor inconclusive, RE007 growth inh -15.2%, FMDV antiviral -5.0%, MARV entry inh -11.4%, LASV entry inh 16.8% and Sm TGR block -23.9%.
C=C1C(=O)[C@]23C[C@H]1CC[C@H]2[C@]1(C)[C@@H](OC(C)=O)CC[C@@](C)(C(=O)O)[C@H]1C[C@@H]3OC(C)=O was read as RE007 growth inh -10.6% and FMDV antiviral inconclusive.
Screening CCOC(=O)c1c(CN(CC)CC)oc2cc(Br)c(O)cc12 returned HCV inhibitor 10µM*, RE007 growth inh -3.5%, FMDV antiviral -18.4%, MARV entry inh 0.6% and Sm TGR block 1.9%.
CC(=O)CSc1nc2c(c(=O)[nH]c(=O)n2C)n1Cc1cccc(Br)c1 was read as HCV inhibitor 12.6µM*, RE007 growth inh -1.8%, FMDV antiviral -19.4%, MARV entry inh -14.9%[46.1 µM], LASV entry inh -16.5%[46.1 µM] and Sm TGR block 56.2µM*.
Screening CC#CCOC(=O)c1c(C)nc2sc3c(c2c1N)CC[C@@H](O)C3 returned FMDV antiviral -10.2% and MARV entry inh -37.7%.
COc1ccc2cc([S+]([O-])Cc3ncc(C)c(OC)c3C)nc2c1 was read as MARV entry inh 5.4% and LASV entry inh 15.4%.
For COC(=O)C1=C(C)N(Cc2cccnc2)C(=O)/C1=C\c1sccc1C the results were HCV inhibitor 11.2µM*, RE007 growth inh -20.7%, FMDV antiviral -11.6%, MARV entry inh 6.9%[46.1 µM], LASV entry inh -3.4%[46.1 µM] and Sm TGR block -9.1%.
`COc1ccc(C(=O)CN(Cc2ccccc2)C2=NCCS2)cc1` gave HCV inhibitor -23.3%, RE007 growth inh 2.4%, FMDV antiviral 6.0%, MARV entry inh inconclusive, LASV entry inh 19.4% and Sm TGR block 1.6%.

Screens (PubChem BioAssay)
